This is a sample that favours compounds with a hit; in the whole collection about 2.9% have one here.
BioA inh: M. tuberculosis BioA enzyme inhibitors, primary screen, biochemical, plate reader, single point, HTS | actives 0.096% (n = 360,000) | purified M. tuberculosis BioA enzyme | inhibition, % at 9.99 µM | AID 602481, 2012 | 7,8-diaminopelargonic acid synthase BioA (Mycobacterium tuberculosis); in the data active = inhibition above about 40%
Mtb FBA inh: Mtb FBA enzyme inhibitors, primary screen, biochemical, fluorescence, strain H37Rv; purified M. tuberculosis FBA, fluorescence read-out; inhibition, % at 1 µM; actives 2.3% (n = 360,000);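 note: 0% = vehicle and 100% = reference inhibitor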
Target sequence (P9WQA3 whole entry, looked up): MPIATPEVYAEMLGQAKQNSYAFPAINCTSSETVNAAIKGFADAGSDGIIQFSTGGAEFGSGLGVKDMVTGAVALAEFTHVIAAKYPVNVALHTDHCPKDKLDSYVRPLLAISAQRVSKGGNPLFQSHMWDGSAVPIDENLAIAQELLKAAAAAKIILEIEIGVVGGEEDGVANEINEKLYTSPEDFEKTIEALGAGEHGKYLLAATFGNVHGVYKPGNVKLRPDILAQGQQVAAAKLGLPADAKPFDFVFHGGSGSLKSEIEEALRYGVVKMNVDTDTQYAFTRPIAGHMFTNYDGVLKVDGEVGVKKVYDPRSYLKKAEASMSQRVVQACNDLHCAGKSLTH
Mtb hypoxia rep: PubChem AID 1159583 | M. tuberculosis hypoxia-regulated fluorescent reporter, fluorescence | actives 0.1% (n = 300,000) | fluorescence inhibition, % (test concentration not listed); in the data active = fluorescence inhibition mostly above about 23%, no sharp cut-off; inactive = mostly below about 17%
FadD28 binding: inhibitors of FadD28 bisubstrate probe binding, primary screen, biochemical, fluorescence polarization, single point; Mycobacterium tuberculosis FadD28 fatty-acid-AMP ligase; inhibition, % at 12.5 µM; actives 0.22% (n = 360,000); in the data active = inhibition above about 8.5%, passing the limit was not always enough
GDH-TPI counter-1: GDH-TPI coupling enzyme inhibitors, primary screen, artefact control for M. tuberculosis FBA inhibitor project, biochemical, absorbance, full deck; GDH-TPI coupled enzyme counterscreen, NADH absorbance; actives 1.2% (n = 360,000); AID 588335, 2011; inhibition, % at 4.8 µM; in the data active = inhibition above about 30%;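 note: 0% = DMSO wells and 100% = wells lacking the enzyme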
Mtb FBA confirm: M. tuberculosis aldolase blockers, biochemical, fluorescence, strain H37Rv, confirmation; inhibition, % at 1 µM; purified M. tuberculosis FBA, fluorescence read-out; shares compounds with Mtb FBA inh; AID 651616, 2012; actives 78% (n = 5,600);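 note: 0% = vehicle wells and 100% = reference inhibitor wells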
GDH-TPI counter-2: GDH-TPI coupling enzyme inhibitors, artefact control for M. tuberculosis FBA inhibitor project, biochemical, fluorescence, high throughput | shares compounds with Mtb FBA inh | GDH-TPI coupled enzyme counterscreen | inhibition, % at 1 µM | actives 81% (n = 5,600) | AID 652141, 2013; in the data active = inhibition above about 10%
* marks the source's active call; other numbers are inactive results. Cut-off read from the data, not from the text of the source, unless noted: active = inhibition above about 27%; inactive = the rest.

O=C(O)c1cc(-c2c[nH]c3ccccc23)nc2ccc3ccccc3c12 was read as Mtb FBA inh 45*, FadD28 binding 2, GDH-TPI counter-1 18, Mtb FBA confirm active and GDH-TPI counter-2 136*.
Screening CC(Oc1ccc(Cl)cc1Cl)C(=O)NCCN1CCOCC1 (stereo not given) returned Mtb FBA inh -2, Mtb hypoxia rep -1, FadD28 binding 0 and GDH-TPI counter-1 1.
Cc1cc(OCC(=O)N2CCC(C(=O)O)CC2)c2c3c(c(=O)oc2c1)CCC3 was read as BioA inh 1, Mtb FBA inh 98*, FadD28 binding -2, GDH-TPI counter-1 16, Mtb FBA confirm 166* and GDH-TPI counter-2 133*.
`Cc1c(O)ccc2c(CN3CCN(C/C=C/c4ccccc4)CC3)cc(=O)oc12` gave Mtb FBA inh 64*, Mtb hypoxia rep -3, FadD28 binding -6, GDH-TPI counter-1 0, Mtb FBA confirm 74* and GDH-TPI counter-2 56*.
`Cc1cc(OCC(=O)NC2CC2)c2c(C)cc(=O)oc2c1` gave BioA inh 0, Mtb FBA inh 80*, Mtb hypoxia rep 9, FadD28 binding -3, GDH-TPI counter-1 4, Mtb FBA confirm 51* and GDH-TPI counter-2 38*.
NC(=O)c1ccccc1NCC(=O)c1ccc(F)cc1 was read as Mtb FBA inh 31*, Mtb hypoxia rep 6, FadD28 binding -3, GDH-TPI counter-1 -4, Mtb FBA confirm 103* and GDH-TPI counter-2 87*.
COc1ccc(-c2c3c(cc4ncn(Cc5ccccc5)c24)COC3=O)cc1 was read as BioA inh 8, Mtb FBA inh 63*, Mtb hypoxia rep 5, FadD28 binding -3, GDH-TPI counter-1 4, Mtb FBA confirm 141* and GDH-TPI counter-2 138*.
Cc1cccc(C)c1NC(=S)NN=Cc1ccc(OCCC(C)C)cc1 was read as Mtb hypoxia rep 11.
`CC1(c2ccc(Cl)cc2)NC(=O)N(CC(=O)NC2CCCCC2)C1=O` (stereo not given) gave BioA inh -3, Mtb FBA inh 1, Mtb hypoxia rep 15, FadD28 binding -2 and GDH-TPI counter-1 -1.
`Cc1ccc(C=Nc2ccccc2C(N)=O)s1` gave BioA inh 0, Mtb FBA inh 58*, Mtb hypoxia rep -1, FadD28 binding 1, GDH-TPI counter-1 13, Mtb FBA confirm 59* and GDH-TPI counter-2 50*.
CCc1cc(=O)oc2cc(C)cc(OCC(=O)NC3CC3)c12 was read as BioA inh -2, Mtb FBA inh 65*, Mtb hypoxia rep 14, FadD28 binding -3, GDH-TPI counter-1 9, Mtb FBA confirm 21 and GDH-TPI counter-2 22*.
`Cc1cc(OCC(=O)NCc2cccnc2)c2c3c(c(=O)oc2c1)CCCC3` gave BioA inh 3, Mtb FBA inh 106*, Mtb hypoxia rep 12, FadD28 binding -3, GDH-TPI counter-1 4, Mtb FBA confirm 55* and GDH-TPI counter-2 37*.
Screening Cc1ccc(S(=O)(=O)NN=Cc2ccc(O)c(O)c2)cc1[N+](=O)[O-] returned Mtb hypoxia rep 10.
O=C(N/N=C/c1cccnc1)c1ccccc1NS(=O)(=O)c1cccs1 was read as BioA inh 1, Mtb FBA inh 8, FadD28 binding -2 and GDH-TPI counter-1 8.
For Cc1ccc(-c2cc(C(=O)NCc3ccccn3)c3ccccc3n2)cc1 the results were BioA inh 1, Mtb FBA inh 28*, Mtb hypoxia rep 3, FadD28 binding -1, GDH-TPI counter-1 20, Mtb FBA confirm 123* and GDH-TPI counter-2 116*.
c1ccc2c(c1)nc(N1CCOCC1)c1c3ccccc3[nH]c21 was read as Mtb FBA inh 31*, Mtb hypoxia rep 3, FadD28 binding -3, GDH-TPI counter-1 -1, Mtb FBA confirm 62* and GDH-TPI counter-2 63*.
For Cc1ccc(C2CC=C(C(=O)O)C(c3ccc(F)cc3)N2S(=O)(=O)c2ccc(C)cc2)cc1 (stereo not given) the results were Mtb hypoxia rep -1.
For Cc1ccc(S(=O)(=O)N(C)C[C@@H]2Oc3ccc(NS(=O)(=O)c4ccc(F)cc4)cc3C(=O)N([C@@H](C)CO)C[C@@H]2C)cc1 the results were BioA inh -2.
`Cc1[nH]n(S(=O)(=O)Cc2ccccc2)c(=O)c1N=Nc1ccccc1Cl` gave BioA inh 1, Mtb FBA inh 40*, Mtb hypoxia rep 24, FadD28 binding -4, GDH-TPI counter-1 -5, Mtb FBA confirm -4 and GDH-TPI counter-2 -6.
`CCCCn1nnnc1NCc1ccc(N2CCCC2)cc1` gave BioA inh -1, Mtb FBA inh -1, FadD28 binding -1 and GDH-TPI counter-1 10.
`COC(=O)c1ccc(C(=O)OC)c(NC(=O)CCC(=O)O)c1` gave Mtb FBA inh 28*, Mtb hypoxia rep 3, FadD28 binding -1, GDH-TPI counter-1 18, Mtb FBA confirm 33* and GDH-TPI counter-2 23*.
CC(C)NC(=O)N(C)C[C@H]1OCCCC[C@@H](C)Oc2ccc(NC(=O)Nc3ccc4c(c3)OCO4)cc2C(=O)N([C@H](C)CO)C[C@@H]1C was read as BioA inh 0.
Screening Nc1c(O)cccc1C(=O)O returned BioA inh -1, Mtb FBA inh 40*, Mtb hypoxia rep -6, FadD28 binding -1, GDH-TPI counter-1 1, Mtb FBA confirm active and GDH-TPI counter-2 193*.
For S=C(c1ccc(-c2ccc(Br)cc2)o1)N1CCCCC1 the results were BioA inh -1, Mtb FBA inh 59*, Mtb hypoxia rep 14, FadD28 binding -3, GDH-TPI counter-1 0, Mtb FBA confirm 7 and GDH-TPI counter-2 -2.

Screens deposited in PubChem BioAssay by several laboratories.
